# Measurements reported in PubChem BioAssay.
# For part of these data: Results with a measured potency or affinity are listed apart. Active and inactive are the calls of the source.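 The calls were made as follows, unless noted: active = earlier screen potentiator hit that boosts the TRPC4 ion channel at some dose, with a dose response; inactive = no potentiation, no dose response, or not a prior hit.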
# Assays:
# [1] = system: TRPC4 beta (transient receptor potential cation channel C4), mouse; assay: TRPC4 cation channel opening, retest – cell-based, Fluo4 calcium, HEK293 TRPC4beta/mu-opioid, duplicates, 10 µM, confirmation (AID 2426;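 active = fluorescence ratio normalized to control raised more than 50% in primary screen plus both repeat runs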;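 also: percent rise of integrated ratio over buffer wells lacking compound which define 0%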); details: Fluo4 calcium fluorescence, at 10 µM; stronger effect = higher value
# [2] = system: transient receptor potential cation channel C4 beta (TRPC4), mouse; assay: TRPC4 cation channel opening, second retest – cell-based, second round, Fluo4, HEK293 TRPC4beta/mu-opioid, 1 µM, confirmation (AID 2461;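 active = primary screen active and over 50% activation in each of two duplicate runs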;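 as to activation: 0% = wells without test compound as baseline of integrated fluorescence ratio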); details: Fluo4 calcium fluorescence, at 1 µM; stronger effect = higher value
# [3] = system: TRPC4 (transient receptor potential cation channel C4 beta), mouse; assay: potentiation of DAMGO EC20 TRPC4 response – cell-based, second round, Fluo-4, HEK293 TRPC4beta/mu-opioid, 1 µM, confirmation (AID 2554;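 active = primary screen hit whose fluorescence ratio, in both repeats, exceeds the weak agonist control mean by 3 SD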); details: DAMGO EC20, Fluo-4 calcium flux, at 1 µM; stronger effect = higher value
# [4] = system: TRPC4 beta (transient receptor potential cation channel C4), mouse; assay: potentiation of DAMGO EC20 TRPC4 response – cell-based, Fluo-4, HEK293 TRPC4beta/mu-opioid, confirmation (AID 2555;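 active = primary screen hit whose calcium fluorescence ratio, in both repeats, exceeds the weak agonist control mean by 3 SD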); details: DAMGO EC20, Fluo-4 calcium flux, at 10 µM; stronger effect = higher value
# [5] = target: Short transient receptor potential channel 4 (Mus musculus) (UniProt Q9QUQ5); assay: blockers of DAMGO-evoked TRPC4 calcium flux – cell-based, Fluo4, HEK293 TRPC4beta/mu-opioid, confirmation (AID 2636;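 active = calcium signal cut by more than 3 SD below the full-agonist control yet still positive, in both repeats and the earlier primary screen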); details: at 10 µM; stronger effect = higher value
# Chain of Short transient receptor potential channel 4 (Mus musculus) (Q9QUQ5 whole entry, looked up): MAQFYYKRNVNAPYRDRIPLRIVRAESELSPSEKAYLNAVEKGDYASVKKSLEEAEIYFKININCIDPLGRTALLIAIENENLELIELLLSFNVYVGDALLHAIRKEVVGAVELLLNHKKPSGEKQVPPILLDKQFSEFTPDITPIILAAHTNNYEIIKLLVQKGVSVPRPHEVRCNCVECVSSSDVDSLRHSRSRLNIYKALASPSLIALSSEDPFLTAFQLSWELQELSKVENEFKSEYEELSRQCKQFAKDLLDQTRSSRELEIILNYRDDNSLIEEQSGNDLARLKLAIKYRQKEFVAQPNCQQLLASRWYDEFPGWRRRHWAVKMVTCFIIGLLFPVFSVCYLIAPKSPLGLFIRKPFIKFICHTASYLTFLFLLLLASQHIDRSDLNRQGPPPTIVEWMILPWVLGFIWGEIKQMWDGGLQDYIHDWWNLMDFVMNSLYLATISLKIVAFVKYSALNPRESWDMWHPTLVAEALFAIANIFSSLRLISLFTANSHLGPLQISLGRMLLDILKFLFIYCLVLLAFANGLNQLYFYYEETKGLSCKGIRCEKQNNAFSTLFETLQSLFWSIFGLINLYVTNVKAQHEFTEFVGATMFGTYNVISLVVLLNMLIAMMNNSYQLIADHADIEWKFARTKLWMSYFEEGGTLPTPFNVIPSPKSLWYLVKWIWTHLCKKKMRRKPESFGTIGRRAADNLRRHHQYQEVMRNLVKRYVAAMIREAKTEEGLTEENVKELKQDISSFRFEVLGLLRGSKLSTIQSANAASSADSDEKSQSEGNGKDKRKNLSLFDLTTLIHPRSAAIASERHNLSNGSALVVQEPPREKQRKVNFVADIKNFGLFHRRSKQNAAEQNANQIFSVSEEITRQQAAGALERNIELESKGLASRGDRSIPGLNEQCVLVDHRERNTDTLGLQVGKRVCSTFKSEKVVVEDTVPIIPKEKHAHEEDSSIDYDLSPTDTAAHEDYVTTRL
# [6] = target: Short transient receptor potential channel 4 (Mus musculus) (UniProt Q9QUQ5); assay: blockers of DAMGO-evoked TRPC4 calcium flux – cell-based, second round, Fluo4, HEK293 TRPC4beta/mu-opioid, 1 µM, confirmation (AID 2637;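 active = calcium signal ratio cut to more than 3 SD under the fully stimulated control mean yet still positive, in both repeats and the primary screen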); details: at 1 µM; stronger effect = higher value
# [7] = target: Short transient receptor potential channel 4 (Mus musculus) (UniProt Q9QUQ5); assay: potentiation of DAMGO-evoked TRPC4 calcium signal – cell-based, HEK293 TRPC4/mu-opioid, Fluo-4 calcium, EC20 DAMGO, dose response (AID 434941);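 also: calcium entry triggered by an EC20 dose of DAMGO at the co-expressed mu-opioid receptor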
# [8] = target: Short transient receptor potential channel 4 (Mus musculus) (UniProt Q9QUQ5); assay: block of DAMGO-driven TRPC4 calcium entry – cell-based, HEK293 TRPC4/mu-opioid, Fluo-4 calcium, dose response (AID 434942;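 active = primary screen inhibitor hit that blocks the TRPC4 channel at some tested dose, yielding a dose curve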)
# [9] = target: Short transient receptor potential channel 6 (Mus musculus) (UniProt Q61143); assay: TRPC6 blockade by TRPC4 inhibitor hits – cell-based, HEK293, membrane potential dye, duplicate, selectivity assay for TRPC4 inhibitor project, confirmation (AID 434948;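 active = active in primary screen and both duplicates, each dropping signal beyond three positive-control SD with fluorescence still positive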); details: HEK293 TRPC6, membrane potential dye fluorescence, at 10 µM; inhibition: stronger effect = higher value, stimulated with maximal-effect acetylcholine unless noted; outcome: stimulated with maximal-effect acetylcholine unless noted
# Chain of Short transient receptor potential channel 6 (Mus musculus) (Q61143 whole entry, looked up): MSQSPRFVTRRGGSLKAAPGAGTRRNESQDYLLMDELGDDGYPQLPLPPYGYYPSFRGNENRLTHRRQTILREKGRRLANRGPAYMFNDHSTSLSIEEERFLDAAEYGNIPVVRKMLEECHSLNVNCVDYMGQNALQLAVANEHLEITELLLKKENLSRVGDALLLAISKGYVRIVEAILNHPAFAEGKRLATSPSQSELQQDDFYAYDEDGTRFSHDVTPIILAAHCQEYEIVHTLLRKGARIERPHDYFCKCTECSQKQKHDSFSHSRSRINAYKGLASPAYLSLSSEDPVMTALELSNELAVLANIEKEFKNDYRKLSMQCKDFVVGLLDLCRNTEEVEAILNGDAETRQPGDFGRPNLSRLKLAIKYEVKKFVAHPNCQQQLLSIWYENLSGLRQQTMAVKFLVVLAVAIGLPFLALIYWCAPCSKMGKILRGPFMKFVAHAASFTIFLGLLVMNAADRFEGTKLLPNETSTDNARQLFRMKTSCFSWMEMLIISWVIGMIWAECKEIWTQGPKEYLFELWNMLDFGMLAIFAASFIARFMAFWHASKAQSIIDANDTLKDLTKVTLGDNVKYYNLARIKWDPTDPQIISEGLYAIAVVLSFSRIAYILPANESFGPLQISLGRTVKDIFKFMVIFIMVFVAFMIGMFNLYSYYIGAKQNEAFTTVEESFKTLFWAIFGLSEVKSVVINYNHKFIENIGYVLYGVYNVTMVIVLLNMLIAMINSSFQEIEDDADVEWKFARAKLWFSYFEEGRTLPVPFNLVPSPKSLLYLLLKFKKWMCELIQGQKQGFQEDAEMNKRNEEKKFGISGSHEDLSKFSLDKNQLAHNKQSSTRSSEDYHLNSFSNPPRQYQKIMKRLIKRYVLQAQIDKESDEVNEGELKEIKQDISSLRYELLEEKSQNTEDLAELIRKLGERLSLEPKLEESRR
# [10] = target: Short transient receptor potential channel 6 (Mus musculus) (UniProt Q61143); assay: TRPC6 opening by TRPC4 activator hits – cell-based, HEK293, membrane potential dye, duplicate, selectivity assay for TRPC4 activator project, confirmation (AID 434950;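 active = membrane potential signal rise above negative control mean plus 3 SD in both duplicates, also active in the earlier TRPC4 screen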;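 as to activation: 0% = buffer only wells and 100% = acetylcholine maximal-effect wells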); details: HEK293 TRPC6, membrane potential fluorescence, at 10 µM; activation: stronger effect = higher value; outcome: activation
# [11] = target: Short transient receptor potential channel 6 (Mus musculus) (UniProt Q61143); assay: positive modulators of mouse TRPC6 channel – HEK293 cells, membrane potential dye, duplicate, selectivity assay for TRPC4 potentiator project, confirmation (AID 434952;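 active = compound raising the membrane signal above positive-control mean plus 3 SD in both repeats, and a primary screen hit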); details: HEK293 TRPC6, membrane potential dye fluorescence, at 10 µM; maximal acetylcholine added after compound unless noted
# [12] = target: Short transient receptor potential channel 4 (Mus musculus) (UniProt Q9QUQ5); assay: calcium flux activators in TRPC4/5HT1a cells, counter-screen for TRPC4 activator project, cell-based, second counter screen, HEK293 TRPC4/5HT1a, Fluo-4 (AID 434977;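 active = calcium signal rise above buffer-control mean plus 5 SD in both duplicates, and also a hit in the primary screen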;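 as to activation: plate controls were assay buffer for no effect and maximal serotonin response for full effect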); details: Fluo-4 calcium flux, at 10 µM; stronger effect = higher value
# [13] = serotonin-gated TRPC4 signal block – cell-based, second counter screen, HEK293 TRPC4/5HT1a, Fluo-4, counter-screen for TRPC4 inhibitor project, confirmation (AID 434978;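 active = primary screen active whose calcium signal fell more than 3 SD beyond the full-serotonin control mean in both duplicate plates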;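 also: serotonin given first at submaximal then at maximal dose after compound preincubation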); details: Fluo-4 calcium flux, at 10 µM; inhibition: stronger effect = higher value, serotonin added to trigger calcium flux unless noted; outcome: serotonin added to trigger calcium flux unless noted
# [14] = system: TRPC4 (mouse), co-expressed with 5HT1a in HEK293; assay: enhancement of serotonin-evoked TRPC4 response – cell-based, second counter screen, HEK293 TRPC4/5HT1a, Fluo-4, counter-screen for TRPC4 potentiator project, confirmation (AID 434979;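 active = signal rise over 3 SD above mean of control wells given weak agonist, in both repeats and first screen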); details: Fluo-4 calcium flux, at 10 µM; outcome: serotonin added at its EC20 dose unless noted; potentiation: stronger effect = higher value, serotonin added at its EC20 dose unless noted
# [15] = nonspecific calcium rise without TRPC4 – cell-based, HEK293 mu-opioid receptor line, counter-screen for TRPC4 activator project, confirmation (AID 449723;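 active = hit in primary screen, with calcium signal over 5 SD above buffer well mean in both duplicates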;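 also: counter screen cells carry the mu-opioid receptor alone and lack TRPC4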); details: HEK293 mu-opioid cells, Fluo-4 calcium fluorescence, at 10 µM; stronger effect = higher value
# [16] = nonspecific potentiation of DAMGO calcium response – cell-based, HEK293 mu-opioid receptor line, counter-screen for TRPC4 allosteric potentiator project, confirmation (AID 449724;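 active = calcium signal rise more than 3 SD above the low-dose agonist control mean, in both duplicate plates and the primary screen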;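 also: HEK293 cells carrying mu-opioid receptor only with no TRPC4 channel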); details: HEK293 mu-opioid receptor cells, Fluo-4 calcium flux, at 10 µM; compound added before EC20 DAMGO stimulus unless noted
compound,measurement,setting,value
CN(C)C(CNC(=O)Cc1c(Cl)cccc1Cl)c1ccccc1 (stereo not given),activation,[1],148% (active)
same,activation,[2],86% (active)
same,outcome,[3],inactive
same,outcome,[4],inactive
same,outcome,[5],inactive
same,outcome,[6],inactive
same,outcome,[7],inactive
same,outcome,[8],inactive
same,outcome,[9],inactive
same,activation,[10],57.5% (active)
same,outcome,[11],inactive
same,outcome,[12],inactive
same,outcome,[13],inactive
same,outcome,[14],inactive
same,outcome,[15],inactive
same,outcome,[16],inactive
Cc1cc(-c2ccccc2)cc(C)[n+]1Cc1ccccc1,activation,[1],142% (active)
same,outcome,[2],inactive
same,outcome,[3],inactive
same,outcome,[4],inactive
same,outcome,[5],inactive
same,outcome,[6],inactive
same,outcome,[7],inactive
same,outcome,[8],inactive
same,outcome,[9],inactive
same,outcome,[10],inactive
same,outcome,[11],inactive
same,outcome,[12],inactive
same,outcome,[13],inactive
same,outcome,[14],inactive
same,outcome,[15],inactive
same,outcome,[16],inactive
COc1ccccc1CC(=O)N1CCN(CCc2ccccc2)CC1,activation,[1],79% (active)
same,outcome,[2],inactive
same,outcome,[3],inactive
same,outcome,[4],inactive
same,outcome,[5],inactive
same,outcome,[6],inactive
same,outcome,[7],inactive
same,outcome,[8],inactive
same,outcome,[9],inactive
same,activation,[10],48.5% (active)
same,outcome,[11],inactive
same,activation,[12],13.4% (active)
same,outcome,[13],inactive
same,outcome,[14],inactive
same,outcome,[15],inactive
same,outcome,[16],inactive
O=C(c1ccc2c3c(cccc13)CC2)C1CCCN(CC2CC2)C1 (stereo not given),activation,[1],164% (active)
same,activation,[2],79% (active)
same,outcome,[3],inactive
same,outcome,[4],inactive
same,outcome,[5],inactive
same,outcome,[6],inactive
same,outcome,[7],inactive
same,outcome,[8],inactive
same,outcome,[9],inactive
same,activation,[10],75.5% (active)
same,outcome,[11],inactive
same,activation,[12],61.9% (active)
same,outcome,[13],inactive
same,outcome,[14],inactive
same,outcome,[15],inactive
same,outcome,[16],inactive
COc1ccc(C(CNC(=O)Cc2ccc(Cl)c(Cl)c2)N(C)C)cc1 (stereo not given),activation,[1],120% (active)
same,activation,[2],95% (active)
same,outcome,[3],inactive
same,outcome,[4],inactive
same,outcome,[5],inactive
same,outcome,[6],inactive
same,outcome,[7],inactive
same,outcome,[8],inactive
same,outcome,[9],inactive
same,activation,[10],40.5% (active)
same,outcome,[11],inactive
same,outcome,[12],inactive
same,outcome,[13],inactive
same,outcome,[14],inactive
same,outcome,[15],inactive
same,outcome,[16],inactive
COc1ccc(C2NCCc3[nH]cnc32)cc1 (stereo not given),activation,[1],220% (active)
same,activation,[2],68% (active)
same,outcome,[3],inactive
same,outcome,[4],inactive
same,outcome,[5],inactive
same,outcome,[6],inactive
same,outcome,[7],inactive
same,outcome,[8],inactive
same,outcome,[9],inactive
same,outcome,[10],inactive
same,outcome,[11],inactive
same,activation,[12],49.5% (active)
same,outcome,[13],inactive
same,outcome,[14],inactive
same,outcome,[15],inactive
same,outcome,[16],inactive
O=[N+]([O-])c1ccc(N2CCNCC2)c2ncccc12,activation,[1],69% (active)
same,activation,[2],64% (active)
same,potentiation,[3],19% (active)
same,potentiation,[4],23% (active)
same,outcome,[5],inactive
same,outcome,[6],inactive
same,outcome,[7],inactive
same,outcome,[8],inactive
same,outcome,[9],inactive
same,outcome,[10],inactive
same,outcome,[11],inactive
same,activation,[12],38% (active)
same,outcome,[13],inactive
same,potentiation,[14],11% (active)
same,outcome,[15],inactive
same,outcome,[16],inactive
COc1ccc2c(c1O)C13CCN(C)C(C2)C1CCC(=O)C3 (stereo not given),activation,[1],82% (active)
same,activation,[2],96% (active)
same,outcome,[3],inactive
same,outcome,[4],inactive
same,outcome,[5],inactive
same,outcome,[6],inactive
same,outcome,[7],inactive
same,outcome,[8],inactive
same,outcome,[9],inactive [setting not given]
same,activation,[10],27.5% (active)
same,outcome,[11],inactive [setting not given]
same,outcome,[12],inactive
same,outcome,[13],inactive [setting not given]
same,outcome,[14],inactive [setting not given]
same,outcome,[15],inactive
same,outcome,[16],inactive [setting not given]
c1ccc2sc(N3CCNCC3)nc2c1,activation,[1],97% (active)
same,activation,[2],78% (active)
same,outcome,[3],inactive
same,outcome,[4],inactive
same,outcome,[5],inactive
same,outcome,[6],inactive
same,outcome,[7],inactive
same,outcome,[8],inactive
same,outcome,[9],inactive
same,activation,[10],29.5% (active)
same,outcome,[11],inactive
same,activation,[12],51.8% (active)
same,outcome,[13],inactive
same,outcome,[14],inactive
same,outcome,[15],inactive
same,outcome,[16],inactive
c1ccc2sc(C3CCCNC3)nc2c1 (stereo not given),activation,[1],170% (active)
same,activation,[2],115% (active)
same,outcome,[3],inactive
same,outcome,[4],inactive
same,outcome,[5],inactive
same,outcome,[6],inactive
same,outcome,[7],inactive
same,outcome,[8],inactive
same,outcome,[9],inactive
same,activation,[10],44% (active)
same,outcome,[11],inactive
same,activation,[12],95.3% (active)
same,outcome,[13],inactive
same,outcome,[14],inactive
same,outcome,[15],inactive
same,outcome,[16],inactive
Cc1ccc(NC(=S)NCCc2cnc[nH]2)cc1C,activation,[1],199% (active)
same,activation,[2],106% (active)
same,outcome,[3],inactive
same,outcome,[4],inactive
same,outcome,[5],inactive
same,outcome,[6],inactive
same,outcome,[7],inactive
same,outcome,[8],inactive
same,outcome,[9],inactive
same,outcome,[10],inactive
same,outcome,[11],inactive
same,activation,[12],85% (active)
same,outcome,[13],inactive
same,outcome,[14],inactive
same,outcome,[15],inactive
same,outcome,[16],inactive
CN(C)C=C1C(=O)N(C2CCCCC2)C(=O)N(C2CCCCC2)C1=O,activation,[1],83% (active)
same,outcome,[2],inactive
same,outcome,[3],inactive
same,outcome,[4],inactive
same,outcome,[5],inactive
same,outcome,[6],inactive
same,outcome,[7],inactive
same,outcome,[8],inactive
same,outcome,[9],inactive [setting not given]
same,outcome,[10],inactive
same,outcome,[11],inactive [setting not given]
same,activation,[12],124% (active)
same,outcome,[13],inactive [setting not given]
same,outcome,[14],inactive [setting not given]
same,activation,[15],39.4% (active)
same,outcome,[16],inactive [setting not given]
COc1cc(C)c(CNCCc2c[nH]c3ccccc23)cc1C,activation,[1],165% (active)
same,outcome,[2],inactive
same,outcome,[3],inactive
same,outcome,[4],inactive
same,outcome,[5],inactive
same,outcome,[6],inactive
same,outcome,[7],inactive
same,outcome,[8],inactive
same,outcome,[9],inactive
same,activation,[10],54.5% (active)
same,outcome,[11],inactive
same,activation,[12],74.2% (active)
same,outcome,[13],inactive
same,outcome,[14],inactive
same,activation,[15],12.8% (active)
same,outcome,[16],inactive
CCOC(=O)c1cc(C)n(CCc2cnc[nH]2)c1C,activation,[1],143% (active)
same,activation,[2],89% (active)
same,outcome,[3],inactive
same,outcome,[4],inactive
same,outcome,[5],inactive
same,outcome,[6],inactive
same,outcome,[7],inactive
same,outcome,[8],inactive
same,outcome,[9],inactive
same,activation,[10],26% (active)
same,outcome,[11],inactive
same,activation,[12],76% (active)
same,outcome,[13],inactive
same,outcome,[14],inactive
same,outcome,[15],inactive
same,outcome,[16],inactive
Clc1ccc2sc(C3CCNCC3)nc2c1,activation,[1],210% (active)
same,activation,[2],166% (active)
same,outcome,[3],inactive
same,outcome,[4],inactive
same,outcome,[5],inactive
same,outcome,[6],inactive
same,outcome,[7],inactive
same,outcome,[8],inactive
same,outcome,[9],inactive
same,outcome,[10],inactive
same,outcome,[11],inactive
same,activation,[12],82.6% (active)
same,outcome,[13],inactive
same,outcome,[14],inactive
same,outcome,[15],inactive
same,outcome,[16],inactive
